{"source": "the supplement of paper PMC8728848", "binders": {"B1": {"name": "EULS2 M3 (Oryza sativa) (protein)", "chain": "MVYCRANPNYAMTARNGAVVLAPANPKDEYQHWIKDMRWSTSIKDEEGYPAFALVNKATGQAIKHSLGQSHPVRLVPYNPEVMDESVLWTESRDVGNGFRCIRMVNNIYLNFDAFHGDKYHGGVRDGTDIVLWKLCEGDSLRWKIQPYYILEQKLISEEDLNSAVDHHHHHH"}}, "assay_in_all_cases": "glycan array binding signal (z-score within array); higher = stronger binding", "details_in_all_cases": "glycan notation: IUPAC condensed, linker removed", "key": {"[1]": {"molecular_target": "Kdn(a2-3)Gal(b1-4)[Fuc(a1-3)]GlcNAc", "summary_of_the_method": "(§1)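 Negative Z-scores can be read as non-binding. The Z-score is calculated within each array and then averaged across arrays of one protein sequence at different concentrations or buffers and across linkers. Arrays, 3228 in all, were curated from the Consortium for Functional Glycomics database and kept only where the protein sequence was available.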"}, "[2]": {"molecular_target": "Kdn(a2-6)Gal(b1-4)GlcNAc", "summary_of_the_method": "as §1"}, "[3]": {"molecular_target": "Man(b1-4)GlcNAc", "summary_of_the_method": "as §1"}, "[4]": {"molecular_target": "Neu5Ac(a2-3)Gal", "summary_of_the_method": "as §1"}, "[5]": {"molecular_target": "Neu5Ac(a2-3)Gal(b1-4)GlcNAc(b1-2)Man(a1-3)[GlcNAc(b1-4)][Neu5Ac(a2-3)Gal(b1-4)GlcNAc(b1-2)Man(a1-6)]Man(b1-4)GlcNAc(b1-4)GlcNAc", "summary_of_the_method": "as §1"}, "[6]": {"molecular_target": "Neu5Ac(a2-3)Gal(b1-4)GlcNAc(b1-3)Gal(b1-4)GlcNAc(b1-6)[Gal(b1-3)]GalNAc", "summary_of_the_method": "as §1"}, "[7]": {"molecular_target": "Neu5Ac(a2-3)Gal(b1-4)GlcNAc(b1-3)GalNAc", "summary_of_the_method": "as §1"}, "[8]": {"molecular_target": "Neu5Ac(a2-3)Gal(b1-4)[Fuc(a1-3)]GlcNAc(b1-3)Gal", "summary_of_the_method": "as §1"}, "[9]": {"molecular_target": "Neu5Ac(a2-3)GalNAc", "summary_of_the_method": "as §1"}, "[10]": {"molecular_target": "Neu5Ac(a2-6)Gal(b1-4)GlcNAc(b1-2)Man(a1-3)[Neu5Ac(a2-3)Gal(b1-4)GlcNAc(b1-2)Man(a1-6)]Man(b1-4)GlcNAc(b1-4)GlcNAc", "summary_of_the_method": "as §1"}, "[11]": {"molecular_target": "Neu5Ac(a2-6)GalNAc", "summary_of_the_method": "as §1"}, "[12]": {"molecular_target": "Neu5Ac(a2-8)Neu5Ac(a2-3)Gal(b1-3)GalNAc(b1-4)[Neu5Ac(a2-3)]Gal(b1-4)Glc", "summary_of_the_method": "as §1"}, "[13]": {"molecular_target": "Neu5Ac(a2-8)Neu5Ac(a2-8)Neu5Ac(a2-8)Neu5Ac(a2-3)[GalNAc(b1-4)]Gal(b1-4)Glc", "summary_of_the_method": "as §1"}, "[14]": {"molecular_target": "Neu5Gc(a2-3)Gal(b1-4)GlcNAc", "summary_of_the_method": "as §1"}}, "note": "Only a selection was taken, and the strongest signals are over-represented in it overall."}
{"binder": "B1", "values": [{"measurement": "glycan array binding signal (z-score)", "setting": "[1]", "result": 0.28}, {"measurement": "glycan array binding signal (z-score)", "setting": "[2]", "result": -0.599}, {"measurement": "glycan array binding signal (z-score)", "setting": "[3]", "result": 0.117}, {"measurement": "glycan array binding signal (z-score)", "setting": "[4]", "result": -1.29}, {"measurement": "glycan array binding signal (z-score)", "setting": "[5]", "result": -0.414}, {"measurement": "glycan array binding signal (z-score)", "setting": "[6]", "result": -0.345}, {"measurement": "glycan array binding signal (z-score)", "setting": "[7]", "result": -0.286}, {"measurement": "glycan array binding signal (z-score)", "setting": "[8]", "result": 0.557}, {"measurement": "glycan array binding signal (z-score)", "setting": "[9]", "result": -0.085}, {"measurement": "glycan array binding signal (z-score)", "setting": "[10]", "result": -0.391}, {"measurement": "glycan array binding signal (z-score)", "setting": "[11]", "result": -0.8}, {"measurement": "glycan array binding signal (z-score)", "setting": "[12]", "result": 1.61}, {"measurement": "glycan array binding signal (z-score)", "setting": "[13]", "result": -0.424}, {"measurement": "glycan array binding signal (z-score)", "setting": "[14]", "result": 0.145}]}
